# Data reported in paper PMC4336329 (PLoS ONE, 2015).
# Hit rate of the full screen: of about 310,000 compounds, about 2,200 (0.71%) showed an effect of 50% or more. The effect is printed as a negative number. The sample as a whole holds a higher share of strong results than the screen did.
# Molecular target: human ether-à-go-go-related gene (hERG) potassium channel (human, UniProt Q12809)
# Test: primary screen, population patch clamp on CHO cells stably expressing hERG; higher = less effect of the substance
# Sequence of human ether-à-go-go-related gene (hERG) potassium channel (Q12809 whole entry, looked up): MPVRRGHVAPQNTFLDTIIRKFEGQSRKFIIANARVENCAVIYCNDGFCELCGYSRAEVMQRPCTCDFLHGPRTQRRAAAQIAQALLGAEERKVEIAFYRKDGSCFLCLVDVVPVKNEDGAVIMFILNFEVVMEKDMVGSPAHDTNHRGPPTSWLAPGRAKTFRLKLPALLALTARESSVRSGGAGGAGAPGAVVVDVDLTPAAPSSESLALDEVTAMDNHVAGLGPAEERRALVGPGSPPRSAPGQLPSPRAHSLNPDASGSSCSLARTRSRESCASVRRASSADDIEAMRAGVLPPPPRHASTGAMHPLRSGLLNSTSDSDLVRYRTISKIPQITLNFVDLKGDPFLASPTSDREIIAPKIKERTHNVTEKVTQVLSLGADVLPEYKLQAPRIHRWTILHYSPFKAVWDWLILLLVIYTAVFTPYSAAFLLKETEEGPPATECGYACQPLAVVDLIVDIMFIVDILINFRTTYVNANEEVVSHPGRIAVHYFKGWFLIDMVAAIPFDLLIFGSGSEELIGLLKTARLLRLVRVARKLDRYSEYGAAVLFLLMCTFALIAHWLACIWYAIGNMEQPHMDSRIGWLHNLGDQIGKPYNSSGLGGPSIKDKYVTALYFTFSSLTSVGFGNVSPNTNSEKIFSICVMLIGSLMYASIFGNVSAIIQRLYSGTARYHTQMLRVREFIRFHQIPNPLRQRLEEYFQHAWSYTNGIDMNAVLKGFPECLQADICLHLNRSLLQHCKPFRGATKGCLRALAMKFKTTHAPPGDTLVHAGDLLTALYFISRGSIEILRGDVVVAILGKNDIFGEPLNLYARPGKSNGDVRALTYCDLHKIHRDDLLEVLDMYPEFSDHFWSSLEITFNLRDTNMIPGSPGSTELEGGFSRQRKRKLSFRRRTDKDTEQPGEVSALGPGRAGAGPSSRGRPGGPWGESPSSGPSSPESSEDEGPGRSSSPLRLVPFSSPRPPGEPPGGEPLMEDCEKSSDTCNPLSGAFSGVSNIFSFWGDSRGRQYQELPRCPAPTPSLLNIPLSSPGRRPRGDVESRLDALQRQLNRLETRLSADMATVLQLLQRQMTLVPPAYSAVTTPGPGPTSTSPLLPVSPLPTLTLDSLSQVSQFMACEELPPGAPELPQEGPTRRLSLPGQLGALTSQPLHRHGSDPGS
row,Structure (SMILES),"hERG current change (%, negative = inhibition) at 1uM"
1,CC(NC(=O)c1ccc2c(c1)OCO2)C1CCCO1 (stereo not shown),-0.0414%
2,COc1ccc(NC(=O)c2ccc(-n3cccn3)nc2)c(OC)c1,17.4%
3,CC(C)C(=O)Nc1ccc2c(c1)oc1ccccc12,11.8%
4,O=C(NCCN1CCN(C(=O)c2cccc(Br)c2)CC1)C(=O)NCc1ccccc1,-11.2%
5,CCOC(=O)C1=C(CSc2nc(-c3ccccc3)ccc2C#N)OC(N)=C(C#N)C1c1cccnc1 (stereo not shown),-6.76%
6,CN1/C(=C\C=C(C#N)C#N)C(C)(C)c2ccccc21,2.94%
7,CN1CCN(CC(=O)Nc2ccc(Cl)cc2C(=O)c2ccccc2)CC1,-83.3%
8,CCOc1ccc(-c2c(C)n(-c3ccc(OCC)cc3)c3[n+]2CCCCC3)cc1.[O-][Cl+3]([O-])([O-])[O-],-50.8%
9,COc1ccc(CCN2CCCC(CN(C)C(=O)c3ccoc3C)C2)cc1 (stereo not shown),18.4%
10,Cc1ccc(CSCC(=O)NCc2cccs2)cc1,7.51%
11,COCCn1cc(C(=O)NCc2ccco2)c2c3ccccc3n(C)c2c1=O,5.73%
12,O=C1CC(N2CCN(C/C=C/c3ccccc3)CC2)C(=O)N1CCc1ccccc1 (stereo not shown),-4.01%
13,Cc1ccc2c(c1)N(C(=O)CCC(=O)NCCCN1CCOCC1)CCO2,13.9%
14,NC(=O)C1CCN(CC(=O)Nc2ccccc2C(=O)NC2CC2)CC1,10.7%
15,COc1ccc(C(=O)C2CCN(C(=O)c3ccc(C)cc3)CC2)cc1,-47.7%
16,CCCOc1ccc(N2C(=O)CC(NCCNc3ccc([N+](=O)[O-])cn3)C2=O)cc1 (stereo not shown),-57.8%
17,COCCCNC(=O)c1cccn2c(=O)c3cc4ccccc4cc3nc12,-8.65%
18,CCOc1ccc(NC(=O)CN(c2ccc(OC)cc2)S(C)(=O)=O)cc1,8.87%
19,N#C/C(=C1\CCCN1)c1ccc2ccccc2n1,8.93%
20,Cc1ccc(C2(C)NC(=O)N(CC(=O)Nc3cc(S(=O)(=O)N4CCOCC4)ccc3C)C2=O)cc1 (stereo not shown),-9.42%
21,O=C(CSc1nc2ccccc2c(=O)n1Cc1ccco1)NCc1ccco1,-40.8%
22,COc1ccc(OCC(=O)Nc2ccc3c(c2)OCO3)cc1,11.7%
23,CCN(CC(=O)NCc1ccc(Cl)cc1)C(=O)/C=C/c1ccc(C#N)cc1,-52.1%

row,Structure (SMILES),"hERG current change (%, negative = inhibition) at 1uM"
1,CCOC(=O)Cn1c2c(c(=N)c3c1CCC3)CCCC2.Cl,12.8%
2,O=C(OCC(=O)C12CC3CC(CC(C3)C1)C2)c1cnccn1,8.15%
3,CCCCCC(=O)N1CCN(CCN=CC2=C(O)CC(c3ccco3)CC2=O)CC1 (stereo not shown),-74.7%
4,O=C(NCCN=C1NS(=O)(=O)c2ccccc21)c1ccc2nccnc2c1,18.3%
5,Cc1cnc(-c2nnc(N(C)C(=O)c3cccnc3)s2)cn1,10.2%
6,Cl.N=c1ccn(Cc2ccccc2Cl)cc1,16.8%
7,CN1CCN(C(=O)/C(=C\c2cccs2)NC(=O)c2cccs2)CC1,-77.3%
8,O=C(NCC1(N2CCCCC2)CCCCC1)c1cccc(NS(=O)(=O)c2ccccc2)c1,-34%
9,CCOc1ccc(S(=O)(=O)N(CC(=O)NCc2cccnc2)c2ccc(C)cc2)cc1,-52.4%
10,CN1CCN(c2nc(-c3cccs3)nc3ccccc23)CC1,-55%
11,COC(=O)c1cc(S(=O)(=O)NCC2CCN(Cc3cccc(F)c3)CC2)c[nH]1,2.87%
12,CCS(=O)(=O)NCc1cn2c(C)csc2n1,0.136%
13,CC1CCN(CCc2nc3cc(NC(=O)COc4ccccc4)ccc3n2C)CC1,-33.9%
14,CC1CN(C(=O)c2c([N+](=O)[O-])cnn2C)CC(C)O1 (stereo not shown),1.78%
15,COCCN=C1Sc2nc3cc(C)c(C)cc3cc2CN1Cc1cccs1,8.08%
16,COc1cc(CN2CCCC(C(=O)c3ccc(SC)cc3)C2)cc(Cl)c1O (stereo not shown),-3.13%
17,Cc1ccc(CN2C3CCCC2CC(NC(=O)c2ccc(C)cc2)C3)cc1 (stereo not shown),-77.3%
18,CC(C)Oc1cccc(C(=O)C2CCCN(Cc3cccn3-c3cccnc3)C2)c1 (stereo not shown),12.4%
19,COc1ccc(CC(O)CC2c3c(cc4c(c3OC)OCO4)CCN2C)cc1.Cl (stereo not shown),-51.8%
20,Clc1ccccc1CSc1nnc(-c2cccnc2)n1Cc1ccco1,-14.2%
21,Cc1ccc(S(=O)(=O)N(CC(O)CN2CCCCC2)c2cccc([N+](=O)[O-])c2)cc1 (stereo not shown),-73.1%
22,CCOC(=O)CCCCC(=O)c1[nH]c(=O)[nH]c1CSc1nnc2c3ccccc3n(C(C)C)c2n1,-0.434%
23,CC1(C)Cc2c(C#N)c(SCC(=O)c3ccccc3)nc(N3CCOCC3)c2CS1,13%

row,Structure (SMILES),"hERG current change (%, negative = inhibition) at 1uM"
1,O=C(c1ccc(C(F)(F)F)cc1)C1CCCN(Cc2ccncc2)C1 (stereo not shown),-7.99%
2,O=C(Oc1ccc2ccc(=O)oc2c1)c1ccccc1,9.28%
3,Cc1ccc(C(=O)NCCCn2ccnc2)cc1[N+](=O)[O-],11.9%
4,COc1ccc(-c2[nH]ncc2CN(C)CCCN2CCOCC2)cc1F,12%
5,CCOC(=O)C1=C[C@]2(CC)CCCN3CCc4c(n1c1ccccc41)[C@@H]32,-95.5%
6,Cc1nc(-c2nnc(SCC(=O)Nc3cc(Cl)cc(Cl)c3)n2C)cs1,10.6%
7,CNC(=O)c1ccc(NC(=O)c2cc(S(=O)(=O)N3CCOCC3)ccc2N2CCCC2)cc1,13.5%
8,O=C(COC(=O)CCN1C(=O)c2ccccc2C1=O)Nc1ccccc1[N+](=O)[O-],16.6%
9,Cn1c(C(=O)NCCCN2CCCCC2)cc2sccc21,-13.7%
10,OCC1(Cc2ccc(Cl)cc2)CCN(Cc2ccccc2F)CC1,-18.4%
11,O=C(C1CCCN(S(=O)(=O)c2ccccc2)C1)N1CCN(c2ccccc2)CC1 (stereo not shown),-12.7%
12,CC1(c2ccc([N+](=O)[O-])cc2)NC(=O)N(CC(=O)Nc2ccc(N3CCCCC3)cc2)C1=O (stereo not shown),14.8%
13,Nc1cccc2c1C(=O)N(C(=O)c1ccc(Cl)c(S(=O)(=O)N3CCCCCC3)c1)C2=O,13.1%
14,CCCCn1c(SCC(=O)NC2CCCC2)nc2ccccc2c1=O,4.94%
15,O=C(C[n+]1ccc(C(=O)N/N=C/c2ccc(Cl)cc2Cl)cc1)c1ccccc1.[Br-],-63.3%
16,COc1ccc(C(=O)NC(=S)Nc2ccc(S(=O)(=O)Nc3cc(OC)nc(OC)n3)cc2)cc1,13.7%
17,Cc1[nH]c2ccccc2c1-c1ccc(Cl)nn1,13.8%
18,Brc1ccc(OCCCCN2CCCCC2)cc1,-11.6%
19,CCc1ccc2[nH]c(=O)c(CN(CCN3CCCC3)C(=O)NC3CCCCC3)cc2c1,-8.52%
20,COc1ccc(C(=O)NC2CC2)cc1OC1CCN(Cc2cnn(C)c2)CC1,6.61%
21,O=C(O)C(=O)O.c1ccc(COc2ccc(OCCCNC3CCCC3)cc2)cc1,8.41%
22,O=c1[nH]c2ccccc2cc1CN(Cc1cccnc1)S(=O)(=O)c1ccc([N+](=O)[O-])cc1,-5.07%
23,O=C1c2ccccc2C(=O)c2c1cccc2N1CCN(CCO)CC1,-64.7%

row,Structure (SMILES),"hERG current change (%, negative = inhibition) at 1uM"
1,Cc1cc(Cl)ccc1OCCCC(=O)N1CCN(C)CC1,0.322%
2,F[B-](F)(F)F.OCCC[NH+]=c1cc(-c2ccccc2)oc2ccc(Cl)cc12,-78%
3,CCCc1nnc(SCC(=O)Nc2ccc(OC)cc2)n1N,11.1%
4,CCOc1ccc(CN2CCN(Cc3ccc(C)o3)CC2CCO)cc1 (stereo not shown),-87.8%
5,CC1(C)Cc2c(cnn2-c2ccc(F)cc2)C(NC(=O)C2CCC2)C1 (stereo not shown),-56.8%
6,OCC1(CCc2ccccc2)CCN(C/C=C/c2ccccc2)CC1,-86.4%
7,Cc1nc(NCCc2ccc(S(N)(=O)=O)cc2)c2c3c(sc2n1)CCC3,11.8%
8,Cc1ccc(CSCc2ccc(C(=O)NCCCN3CCOCC3)o2)cc1,-21.2%
9,CC(C)C(=O)N1CCN(c2nc(-c3ccc(Cl)cc3)cs2)CC1,-69.6%
10,O=C(Nc1ccc2c(c1)OCO2)C1CCN(C(=O)c2ccc(Br)cc2)CC1,-42.3%
11,Cc1ccc(N(CC(O)CN2CCCCC2)S(=O)(=O)c2ccc(C)cc2)cc1 (stereo not shown),12.8%
12,CCN(CC1CCCN(CCc2cccc(OC)c2)C1)C(=O)c1ccc(COC)o1 (stereo not shown),-51.1%
13,CCOc1ccc(N/C(N)=N/c2nc(C)cc(C)n2)cc1,4.81%
14,CCOc1cc(C2c3c(n[nH]c3C)C(=O)N2c2ccc(Br)cc2)ccc1O (stereo not shown),10.8%
15,CCOc1ccc(-c2cc(C)[n+](CCN(CC)CC)c(-c3ccc(OCC)cc3)c2)cc1.[O-][Cl+3]([O-])([O-])[O-],-19.3%
16,Cc1ccc2oc(C(=O)N3CCN(C)C[C@@H]3C(C)C)c(C)c2c1,9.07%
17,O=C(c1ccccc1)c1ccc2c(c1)OCCOCCOCCO2,8.88%
18,CCCCNC(=S)Nc1ccc2nc3n(c(=O)c2c1)CCCCC3,-24.7%
19,O=C(NCCO)/C(=C\c1cccc([N+](=O)[O-])c1)NC(=O)c1ccco1,8.45%
20,CN(Cc1ccccc1)C(=O)c1ccc(NC2=NC3CS(=O)(=O)CC3S2)cc1 (stereo not shown),-3.47%
21,COC(=O)c1oc2ccc(OC)cc2c1N,14.9%
22,O=C(CSc1nnc(CNC(=O)c2ccc(F)cc2)o1)Nc1nccs1,13.2%
